Consider 14 compounds from PubChem BioAssay AID1347145 (National Center for Advancing Translational Sciences (NCATS), 2019).

SMILES strings stand for the structures. Inconclusive results are not listed. Unmarked numbers belong to inactive results. Active and inactive are the calls of the source. Calls come from the whole dose curve; as a rule, active = well fitted inhibition curve with a large enough effect; inconclusive = small, poorly fitted or top-dose-only effect; inactive = no such curve, though single readings can be large or run the other way.
Note: 0% is about no effect.

N-terminal Xaa-Pro-Lys N-methyltransferase 1 (Homo sapiens), sequence (Q9BV86 whole entry, looked up): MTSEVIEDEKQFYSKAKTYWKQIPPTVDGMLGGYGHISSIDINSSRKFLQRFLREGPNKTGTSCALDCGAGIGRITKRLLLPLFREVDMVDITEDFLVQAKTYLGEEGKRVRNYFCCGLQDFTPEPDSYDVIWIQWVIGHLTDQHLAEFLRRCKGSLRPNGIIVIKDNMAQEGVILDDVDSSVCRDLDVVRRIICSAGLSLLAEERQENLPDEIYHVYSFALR

This experiment addresses N-terminal Xaa-Pro-Lys N-methyltransferase 1 (Homo sapiens) (UniProt Q9BV86). The experiment is described as follows: qHTS Assay for Inhibitors of N-terminal methyltransferase 1 (NTMT1): MTaseGlo Assay Confirmatory Screen, Round 1. To be noted: Recombinant NTMT1, MTase-Glo SAH luminescence; series mostly up to 57.1 µM; activity change, negative = inhibition: at the top concentration. The method in brief:
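Luminescence from MTase-Glo conversion of SAH to ATP measured activity after a 30 min RT reaction with 1 µM SPKRIA substrate, 100 µM SAM and 125 nM enzyme. Normalization used no-enzyme and DMSO controls, followed by Hill fitting.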
For `OC[C@@H]1O[C@@H](n2cnc3c(N[C@H]4CCC[C@@H]4O)ncnc32)[C@H](O)[C@H]1O`, the “activity change, negative = inhibition” value was 1.42%.

For `COc1cc2nc(N3CCN(C)CC3)nc(NC(C)C)c2cc1OC`, the “activity change, negative = inhibition” value is 6.72%.

Take `COc1cc2c(NC3CCN(C)CC3)cc(N3CCCCN(C)CC3)cc2cc1OCCOCCN(C)C`: the “activity change, negative = inhibition” value was -12%.

For `Nc1nc(F)nc2c1ncn2[C@@H]1O[C@H](CO)[C@@H](O)[C@@H]1O`, the Potency result is “inactive”.

For `Nc1ncnc2c1nc(N1CCCCC1)n2[C@@H]1O[C@@H]2COP(=O)(O)O[C@H]2[C@H]1O`, the “activity change, negative = inhibition” value was 19.7%.

For the compound `CNC(=O)[C@H]1O[C@H](n2cnc3c(NCc4cccc(I)c4)nc(Cl)nc32)[C@@H](O)[C@@H]1O`, the “activity change, negative = inhibition” value is 1.27%.

In the case of `CO[C@@H]1[C@@H]2OP(=O)(O)OC[C@H]2O[C@H]1n1c(Sc2ccc(Cl)cc2)nc2c(N)ncnc21`, the “activity change, negative = inhibition” value was -3.23%.

As for `Nc1ncnc2c1ncn2[C@@H]1O[C@H](COP(=O)(O)OP(=O)(O)CP(=O)(O)O)[C@@H](O)[C@H]1O`, the “activity change, negative = inhibition” value was 436%.

For the compound `Nc1ncnc2c1ncn2[C@@H]1O[C@H](COP(=O)(O)OP(=O)(O)O)[C@@H](O)[C@H]1O`, the “activity change, negative = inhibition” value is 7.5%.

Turning to `COc1cc2nc(N3CCN(C)CC3)nc(NC3CCN(C)CC3)c2cc1OC`, the “activity change, negative = inhibition” value is -8.09%.

On to `COc1cc2c(NC3CCN(C)CC3)nc(N3CCN(C)CC3)nc2cc1OCCOCCN(C)C`, for which the “activity change, negative = inhibition” value was -10.4%.

Regarding `COc1cc2nc(N3CCCN(C)CC3)nc(NC3CC3)c2cc1OC`, the “activity change, negative = inhibition” value is 0.118%.

`CNC(=O)[C@H]1O[C@H](n2cnc3c(NCc4cccc(I)c4)ncnc32)[C@@H](O)[C@@H]1O`: the “activity change, negative = inhibition” value is -4.49%.

With `Nc1nc(=S)c2ncn([C@H]3O[C@@H](CO)[C@@H](O)[C@@H]3O)c2[nH]1`, the “activity change, negative = inhibition” value was 4.07% [at 27.6 µM].
